# Test results: PubChem BioAssay AID720650 (Broad Institute, 2013)
# Unmarked numbers belong to inactive results. Activity calls are given as the source filed them. How the calls were made is not given here.
# Test: C difficile toxins, biochemical counterscreen, UDPG substrate absence, confirmatory dose response (AID 720650)
# Details: series mostly up to 19.5 µM
row,SMILES,AC50
1,COc1cc(NC(=O)CSc2nc3[nH]ncc3c(=O)n2-c2ccccc2C)cc(OC)c1OC,inactive
2,COc1cc(/C=N/NC2=NCCCCC2)ccc1O,inactive
3,COc1ccc(Cl)cc1NC(=O)CN(C)C(=O)c1cc2c(s1)CCCC2,inactive
4,CCCNC(=O)C[C@H]1CC[C@@H]2[C@@H](COc3ccc(NC(=O)c4ccc5c(c4)OCO5)cc3C(=O)N2C)O1,> 39 µM
5,COc1ccc2nc(NNC(=O)C3COc4ccccc4O3)sc2c1 (stereo not drawn),< 0.16 µM (active)
6,O=C(c1ccccc1)c1coc2ccc(O)c(Cl)c12,12.7 µM (active)
7,Nc1ccc2c(c1)[nH]c(=O)c1cc(N)ccc12,13 µM (active)
8,CN(C)c1ccc(NC(=O)/C=C/c2c(Cl)cccc2Cl)cc1,inactive
9,C[C@H](CO)N1C[C@H](C)[C@@H](CN(C)C(=O)Nc2ccc(C(F)(F)F)cc2)Oc2c(cccc2N(C)C)C1=O,19 µM (active)
10,Cc1ccc(S(=O)(=O)Oc2ccccc2/C=C2/SC(=O)NC2=O)cc1,inactive
11,Cc1noc(C)c1NC(=O)N(C)C[C@@H]1Oc2ccc(NC(=O)C3CCCCC3)cc2C(=O)N([C@@H](C)CO)C[C@H]1C,inactive
12,CCOC(=O)c1ccc(N=c2sc(C(=O)OC)cc(=O)n2CCCN2CCOCC2)cc1,inactive
13,CC(=O)Nc1cnc(-c2ccccc2O)cn1,15.3 µM (active)
14,CCC(=O)N1CC[C@@H]2[C@@H](CO)N(C)c3ccc(-c4ccccc4)cc3[C@@H]21,6.31 µM (active)
15,CC(=O)Nc1ccc(NC(=O)Cc2ccc(S(=O)(=O)N3CCCCC3)cc2)cc1,inactive
16,CC(C)(C)c1cc(Cl)c(O)c(NC(=S)NC(=O)c2cccnc2)c1,inactive
17,CCOC(=O)c1ccc2ncc(-c3ccccc3)nc2c1,inactive
18,COc1cc(/C=N/NC(=O)CSc2ccccn2)ccc1O,inactive
19,CCOC(=O)N1CCC(c2cc(=O)n3[nH]c(-c4ccccc4)cc3n2)CC1,inactive

row,SMILES,AC50
1,COc1cc2c(cc1O)CC[n+]1cc3c(OC)c(OC)ccc3cc1-2,> 39 µM
2,Cc1ccc(S(=O)(=O)N2CC(CBr)=CCC2c2ccccc2)cc1 (stereo not drawn),13.9 µM (active)
3,CC(=O)Oc1ccc(/C=N/NC(=O)CCSc2ccccc2)cc1,inactive
4,CC(C)NC(=O)N1CC[C@@H]2[C@H]1c1cc(-c3ccc(F)cc3)ccc1N(C)[C@H]2CO,6.96 µM (active)
5,Cc1cc(C(C)(C)C)cc(CN2CCN(S(=O)(=O)c3cccs3)CC2)c1O,inactive
6,O=C(Nc1ccncc1)c1ccc(-c2ccccc2)cc1,inactive
7,Cc1ccc2c(C)c3ccc4ccccc4c3c[n+]2c1,inactive
8,O=C(CNC(=O)c1ccccc1Br)N/N=C/c1ccc(O)cc1,15.7 µM (active)
9,CN1C(=O)CSc2ccc(NC(=O)N3CCc4ccccc43)cc21,20.2 µM (active)
10,CC(=O)Nc1n[nH]c(=S)s1,> 39 µM
11,O=C(Nc1nnc(C(F)(F)F)s1)c1ccc(Br)s1,8.05 µM (active)
12,COC(=O)c1sc2nc(SCc3ccccc3C)n(N)c(=O)c2c1C,inactive
13,COc1ccccc1Nc1nnc(SCc2cc(=O)n3ccsc3n2)s1,> 39 µM
14,CC(/C=N/n1c(-c2ccncc2)n[nH]c1=S)=C\c1ccco1,inactive
15,COC(=O)[C@H]1C[C@@H]1[C@H](NP(=O)(c1ccccc1)c1ccccc1)c1ccccc1,inactive
16,Cn1c(SCc2nnc(-c3ccccc3)o2)nc2ccccc21,inactive
17,O=C(Cn1cc(COc2ccc(Cl)c(Cl)c2)nn1)NS(=O)(=O)c1ccccc1OC(F)(F)F,inactive
18,COc1ccccc1/C=C/c1onc(C)c1S(=O)(=O)N1CCC(C(=O)NC2CCCCCC2)CC1,inactive
19,Cc1cnc(C(=O)OCC(=O)N2C(C)CCCC2C)cn1 (stereo not drawn),inactive
